# Test results published in the supplement of paper PMC8728848.
# The sample as a whole holds a higher share of the strongest signals than the screen did.
# B1: GNL (Galanthus nivalis) (protein)
# chain: MGHHHHHHHHYGTLENGHWLMVGMSIFSKDRTVELRMQDDGKLAIYYNDHCAWQSTAQQVNNAKGAVMQGDGNFCIYDKNGKATWHTNTAAPSGDSHTFVSVQDDGNLVLYKNNGATPIWSSKSNK
# Key:
# Assay in all cases: glycan array binding signal (z-score within array); higher = stronger binding
# Settings in all cases: glycan notation: IUPAC condensed, linker removed
# [1] = target: Fuc(a1-2)Gal(b1-4)GlcNAc(b1-2)Man
# In short: (§1)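 Negative Z-scores can be read as non-binding. The Z-score is calculated within each array and then averaged across arrays of one protein sequence at different concentrations or buffers and across linkers. Arrays, 3228 in all, were curated from the Consortium for Functional Glycomics database and kept only where the protein sequence was available.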
# [2] = target: Fuc(a1-2)[Gal(a1-3)]Gal(b1-3)GalNAc(b1-3)Gal(a1-4)Gal(b1-4)Glc
# In short: as §1
# [3] = target: Fuc(a1-2)[GalNAc(a1-3)]Gal(b1-4)GlcNAc(b1-2)Man(a1-3)[Fuc(a1-2)[GalNAc(a1-3)]Gal(b1-4)GlcNAc(b1-2)Man(a1-6)]Man(b1-4)GlcNAc(b1-4)[Fuc(a1-6)]GlcNAc
# In short: as §1
# [4] = target: Fuc(a1-3)[Gal3S(b1-4)]Glc
# In short: as §1
# [5] = target: Fuc(a1-3)[GalNAc(b1-4)]GlcNAc6S
# In short: as §1
# [6] = target: Fuc(b1-3)GlcNAc
# In short: as §1
# [7] = target: Gal(a1-3)Gal(b1-4)GlcNAc(b1-2)Man(a1-3)[Gal(a1-3)Gal(b1-4)GlcNAc(b1-2)Man(a1-6)]Man(b1-4)GlcNAc(b1-4)GlcNAc
# In short: as §1
# [8] = target: Gal(a1-3)Gal(b1-4)[Fuc(a1-3)]GlcNAc(b1-2)Man(a1-3)[Gal(a1-3)Gal(b1-4)[Fuc(a1-3)]GlcNAc(b1-2)Man(a1-6)]Man(b1-4)GlcNAc(b1-4)GlcNAc
# In short: as §1
# [9] = target: Gal(a1-4)Gal(b1-3)GlcNAc(b1-2)Man(a1-3)[Gal(a1-4)Gal(b1-3)GlcNAc(b1-2)Man(a1-6)]Man(b1-4)GlcNAc(b1-4)GlcNAc
# In short: as §1
# [10] = target: Gal(a1-4)Gal(b1-4)GlcNAc(b1-2)Man(a1-3)[Gal(a1-4)Gal(b1-4)GlcNAc(b1-2)Man(a1-6)]Man(b1-4)GlcNAc(b1-4)GlcNAc
# In short: as §1
# [11] = target: Gal(b1-3)GalNAc
# In short: as §1
# [12] = target: Gal(b1-3)GalNAc(b1-4)Gal(b1-4)Glc
# In short: as §1
# [13] = target: Gal(b1-3)GlcNAc(a1-3)Gal(b1-4)GlcNAc
# In short: as §1
# [14] = target: Gal(b1-3)GlcNAc(b1-2)Man
# In short: as §1
# [15] = target: Gal(b1-3)GlcNAc(b1-2)Man(a1-3)[Gal(b1-3)GlcNAc(b1-2)Man(a1-6)]Man(b1-4)GlcNAc(b1-4)GlcNAc
# In short: as §1
# [16] = target: Gal(b1-3)GlcNAc(b1-3)Gal(b1-3)GlcNAc
# In short: as §1
# [17] = target: Gal(b1-4)GalNAc(a1-3)[Fuc(a1-2)]Gal(b1-4)GlcNAc
# In short: as §1
# [18] = target: Gal(b1-4)GlcNAc(b1-2)Man(a1-3)[Gal(b1-4)GlcNAc(b1-2)Man(a1-6)]Man(b1-4)GlcNAc(b1-4)GlcNAc
# In short: as §1
# [19] = target: Gal(b1-4)GlcNAc(b1-2)Man(a1-3)[GlcNAc(b1-2)Man(a1-6)]Man(b1-4)GlcNAc(b1-4)GlcNAc
# In short: as §1
# [20] = target: Gal(b1-4)GlcNAc(b1-2)Man(a1-3)[Man(a1-6)]Man(b1-4)GlcNAc(b1-4)GlcNAc
# In short: as §1
# [21] = target: Gal(b1-4)GlcNAc(b1-2)Man(a1-6)[GlcNAc(b1-2)Man(a1-3)]Man(b1-4)GlcNAc(b1-4)GlcNAc
# In short: as §1
# [22] = target: Gal(b1-4)GlcNAc(b1-3)Gal(b1-4)GlcNAc(b1-2)[Gal(b1-4)GlcNAc(b1-3)Gal(b1-4)GlcNAc(b1-6)]Man(a1-6)[Gal(b1-4)GlcNAc(b1-3)Gal(b1-4)GlcNAc(b1-2)Man(a1-3)]Man(b1-4)GlcNAc(b1-4)[Fuc(a1-6)]GlcNAc
# In short: as §1
# [23] = target: Gal(b1-4)GlcNAc(b1-3)Gal(b1-4)GlcNAc(b1-3)[Gal(b1-4)GlcNAc(b1-3)Gal(b1-4)GlcNAc(b1-6)]GalNAc
# In short: as §1
# [24] = target: Gal4S(b1-4)GlcNAc
# In short: as §1
# [25] = target: Gal6S(b1-4)Glc6S
# In short: as §1
# [26] = target: GalNAc(a1-3)Gal
# In short: as §1
# [27] = target: GalNAc(a1-3)GalNAc(b1-3)Gal(a1-4)Gal(b1-4)Glc
# In short: as §1
# [28] = target: GalNAc(b1-4)GlcNAc(b1-2)Man(a1-3)[GalNAc(b1-4)GlcNAc(b1-2)Man(a1-6)]Man(b1-4)GlcNAc(b1-4)GlcNAc
# In short: as §1
# [29] = target: GalNAc3S(b1-4)GlcNAc
# In short: as §1
# [30] = target: GalNAc6S(b1-4)GlcNAc
# In short: as §1
# [31] = target: Glc(a1-6)Glc(a1-6)Glc(a1-6)Glc
# In short: as §1
# [32] = target: GlcNAc(a1-4)Gal(b1-4)GlcNAc
# In short: as §1
# [33] = target: GlcNAc(a1-4)Gal(b1-4)GlcNAc(b1-3)Gal(b1-4)[Fuc(a1-3)]GlcNAc(b1-3)Gal(b1-4)[Fuc(a1-3)]GlcNAc
# In short: as §1
# [34] = target: GlcNAc(b1-2)Man(a1-3)[GlcNAc(b1-2)Man(a1-6)]Man(b1-4)GlcNAc(b1-4)GlcNAc
# In short: as §1
# [35] = target: GlcNAc(b1-2)[GlcNAc(b1-4)]Man(a1-3)[GlcNAc(b1-4)][GlcNAc(b1-2)[GlcNAc(b1-6)]Man(a1-6)]Man(b1-4)GlcNAc(b1-4)GlcNAc
# In short: as §1
# [36] = target: GlcNAc(b1-3)Gal(b1-4)GlcNAc
# In short: as §1
# [37] = target: GlcNAc(b1-3)Gal(b1-4)GlcNAc(b1-2)Man(a1-3)[GlcNAc(b1-3)Gal(b1-4)GlcNAc(b1-2)Man(a1-6)]Man(b1-4)GlcNAc(b1-4)GlcNAc
# In short: as §1
# [38] = target: GlcNAc(b1-3)Gal(b1-4)GlcNAc(b1-3)GalNAc
# In short: as §1
# [39] = target: GlcNAc(b1-3)Gal(b1-4)GlcNAc(b1-6)[GlcNAc(b1-3)]Gal(b1-4)GlcNAc
# In short: as §1
# [40] = target: GlcNAc(b1-4)GlcNAc(b1-4)GlcNAc(b1-4)GlcNAc(b1-4)GlcNAc(b1-4)GlcNAc
# In short: as §1
# [41] = target: GlcNAc6S(b1-3)Gal(b1-4)GlcNAc
# In short: as §1
# [42] = target: Man(a1-2)Man(a1-3)Man
# In short: as §1
# [43] = target: Man(a1-3)[Man(a1-6)]Man(a1-6)[Man(a1-3)]Man(b1-4)GlcNAc(b1-4)GlcNAc
# In short: as §1
# [44] = target: Neu5Ac(a2-3)Gal(b1-3)GlcNAc(b1-2)Man
# In short: as §1
# [45] = target: Neu5Ac(a2-3)Gal(b1-3)GlcNAc(b1-2)Man(a1-3)[GlcNAc(b1-4)][Neu5Ac(a2-3)Gal(b1-3)GlcNAc(b1-2)Man(a1-6)]Man(b1-4)GlcNAc(b1-4)GlcNAc
# In short: as §1
# [46] = target: Neu5Ac(a2-3)Gal(b1-3)GlcNAc(b1-3)Gal(b1-3)GlcNAc
# In short: as §1
# [47] = target: Neu5Ac(a2-3)Gal(b1-3)[Fuc(a1-4)]GlcNAc(b1-3)Gal(b1-4)[Fuc(a1-3)]GlcNAc
# In short: as §1
# [48] = target: Neu5Ac(a2-3)Gal(b1-3)[Neu5Ac(a2-6)]GlcNAc(b1-3)[Fuc(a1-3)[Gal(b1-4)]GlcNAc(b1-6)]Gal(b1-4)Glc
# In short: as §1
# [49] = target: Neu5Ac(a2-3)Gal(b1-3)]Neu5Ac(a2-3)Gal(b1-4)]GlcNAc
# In short: as §1
# [50] = target: Neu5Ac(a2-3)Gal(b1-4)GlcNAc(b1-2)Man(a1-3)[GlcNAc(b1-4)][Neu5Ac(a2-3)Gal(b1-4)GlcNAc(b1-2)Man(a1-6)]Man(b1-4)GlcNAc(b1-4)GlcNAc
# In short: as §1
# [51] = target: Neu5Ac(a2-3)Gal(b1-4)GlcNAc(b1-2)[Neu5Ac(a2-3)Gal(b1-4)GlcNAc(b1-6)]Man(a1-6)[Neu5Ac(a2-3)Gal(b1-4)GlcNAc(b1-2)Man(a1-3)]Man(b1-4)GlcNAc(b1-4)GlcNAc
# In short: as §1
# [52] = target: Neu5Ac(a2-3)Gal(b1-4)GlcNAc(b1-6)[Neu5Ac(a2-3)Gal(b1-3)]GalNAc
# In short: as §1
# [53] = target: Neu5Ac(a2-3)Gal(b1-4)[Fuc(a1-3)]GlcNAc(b1-2)Man
# In short: as §1
# [54] = target: Neu5Ac(a2-3)GalNAc
# In short: as §1
# [55] = target: Neu5Ac(a2-6)Gal(b1-4)GlcNAc(b1-2)Man(a1-3)[Man(a1-6)]Man(b1-4)GlcNAc(b1-4)GlcNAc
# In short: as §1
# [56] = target: Neu5Ac(a2-6)Gal(b1-4)GlcNAc(b1-2)Man(a1-6)[GlcNAc(b1-2)Man(a1-3)]Man(b1-4)GlcNAc(b1-4)GlcNAc
# In short: as §1
# [57] = target: Neu5Ac(a2-6)Gal(b1-4)GlcNAc(b1-3)Gal(b1-4)GlcNAc(b1-6)[Gal(b1-3)]GalNAc
# In short: as §1
# [58] = target: Neu5Ac(a2-6)Gal(b1-4)GlcNAc(b1-6)GalNAc
# In short: as §1
# [59] = target: Neu5Ac(a2-6)Gal(b1-4)GlcNAc(b1-6)[Gal(b1-3)]GalNAc
# In short: as §1
# [60] = target: Neu5Ac(a2-8)Neu5Ac
# In short: as §1
binder,measurement,setting,value
B1,glycan array binding signal (z-score),[1],-0.231
same,glycan array binding signal (z-score),[2],-0.172
same,glycan array binding signal (z-score),[3],-0.207
same,glycan array binding signal (z-score),[4],-0.237
same,glycan array binding signal (z-score),[5],-0.181
same,glycan array binding signal (z-score),[6],-0.156
same,glycan array binding signal (z-score),[7],3.44
same,glycan array binding signal (z-score),[8],-0.054
same,glycan array binding signal (z-score),[9],4.92
same,glycan array binding signal (z-score),[10],5.71
same,glycan array binding signal (z-score),[11],-0.233
same,glycan array binding signal (z-score),[12],-0.061
same,glycan array binding signal (z-score),[13],-0.174
same,glycan array binding signal (z-score),[14],-0.16
same,glycan array binding signal (z-score),[15],4.54
same,glycan array binding signal (z-score),[16],-0.228
same,glycan array binding signal (z-score),[17],-0.257
same,glycan array binding signal (z-score),[18],4.76
same,glycan array binding signal (z-score),[19],3.92
same,glycan array binding signal (z-score),[20],10.9
same,glycan array binding signal (z-score),[21],7.59
same,glycan array binding signal (z-score),[22],-0.241
same,glycan array binding signal (z-score),[23],-0.222
same,glycan array binding signal (z-score),[24],-0.212
same,glycan array binding signal (z-score),[25],-0.207
same,glycan array binding signal (z-score),[26],-0.25
same,glycan array binding signal (z-score),[27],-0.305
same,glycan array binding signal (z-score),[28],-0.248
same,glycan array binding signal (z-score),[29],-0.219
same,glycan array binding signal (z-score),[30],-0.21
same,glycan array binding signal (z-score),[31],-0.121
same,glycan array binding signal (z-score),[32],-0.25
same,glycan array binding signal (z-score),[33],-0.175
same,glycan array binding signal (z-score),[34],8.74
same,glycan array binding signal (z-score),[35],-0.284
same,glycan array binding signal (z-score),[36],-0.226
same,glycan array binding signal (z-score),[37],0.679
same,glycan array binding signal (z-score),[38],-0.013
same,glycan array binding signal (z-score),[39],-0.255
same,glycan array binding signal (z-score),[40],-0.24
same,glycan array binding signal (z-score),[41],-0.28
same,glycan array binding signal (z-score),[42],-0.18
same,glycan array binding signal (z-score),[43],-0.2
same,glycan array binding signal (z-score),[44],-0.208
same,glycan array binding signal (z-score),[45],-0.228
same,glycan array binding signal (z-score),[46],-0.212
same,glycan array binding signal (z-score),[47],-0.191
same,glycan array binding signal (z-score),[48],-0.137
same,glycan array binding signal (z-score),[49],-0.172
same,glycan array binding signal (z-score),[50],-0.295
same,glycan array binding signal (z-score),[51],-0.159
same,glycan array binding signal (z-score),[52],-0.286
same,glycan array binding signal (z-score),[53],-0.295
same,glycan array binding signal (z-score),[54],-0.251
same,glycan array binding signal (z-score),[55],5.43
same,glycan array binding signal (z-score),[56],5.03
same,glycan array binding signal (z-score),[57],-0.216
same,glycan array binding signal (z-score),[58],-0.235
same,glycan array binding signal (z-score),[59],-0.133
same,glycan array binding signal (z-score),[60],-0.189
